Where “and” joins values, the source holds several entries; their conditions need not be identical. Identical values can stand only once. Inconclusive results are not listed. Where a call stands in place of a potency, no number is given. The source holds several records for some structures; these can differ, active in one and inactive in another. Calls of active or inactive are those of the source. Unless noted, the call rests on the fitted dose curve; in most records, active means well fitted curve in the direction sought with a large enough effect in the repeat runs; inconclusive means weak or mixed curves; inactive means no such curve, though single readings can be large; an effect the other way counts as inactive or inconclusive.
What was measured:
[1] = molecular target: Acetylcholinesterase (Homo sapiens) (UniProt P22303); experiment: Acetylcholinesterase (AChE) small molecule antagonists: fluorescence cell-based qHTS assay (AID 1347398; calls by dose curve; further: nearly all actives have a fitted effect of over 50% in size); settings: Potency: AChE activity; outcome: AChE activity
Procedure, shortened: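 Cells (SH-SY5Y) attached overnight, were dosed with compound or DMSO vehicle for 30 min at 37 C, and then incubated 40 min at room temperature with acetylthiocholine and Thiolite Green; green fluorescence indexed AChE activity.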

[2] = molecular target: Acetylcholinesterase (Homo sapiens) (UniProt P22303); experiment: Acetylcholinesterase (AChE) small molecule antagonists: colormetric cell-based qHTS assay (AID 1347395; calls by dose curve; further: nearly all actives have a fitted effect of over 30% in size; further: potency means the concentration at half of the fitted maximal effect)
Procedure, shortened: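 After overnight attachment at 37 C, SH-SY5Y cells get 30 min compound exposure; detection cocktail (acetylthiocholine, DTNB) then incubates 90 min at 37 C, and absorbance reflects AChE-generated thiocholine.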

[3] = molecular target: Acetylcholinesterase (Homo sapiens) (UniProt P22303); experiment: Acetylcholinesterase (AChE) small molecule antagonists: enzyme-based qHTS assay with human liver microsomes (AID 1347399; calls by dose curve; further: nearly all actives have a fitted effect of over 60% in size); settings: Potency: qHTS inhibition; outcome: qHTS inhibition
Procedure, shortened: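 Recombinant human AChE (50 mU/mL in the enzyme mix) and human liver microsomes (0.25 mg/mL final) were preincubated with compound and NADPH (0.25 mg/mL final) for 30 min at 37 C. Acetylthiocholine/DTNB was then added; thiocholine was read colorimetrically after 10 min at room temperature.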

[4] = molecular target: Cytochrome P450 2D6 (Homo sapiens) (UniProt P10635); experiment: Cytochrome P450 Family 2 Subfamily D Member 6 (CYP2D6) small molecule antagonists: luciferase reporter qHTS assay (AID 1671196); further: nearly all actives have a fitted effect of over 50% in size; further: potency means the concentration at half of the fitted maximal effect
Procedure, shortened: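 Chemicals tested for interference with CYP2D6 activity; proluciferin substrate, NADPH regeneration, 1 h at room temperature, luminescent detection.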

[5] = molecular target: Cytochrome P450 1A2 (Homo sapiens) (UniProt P05177); experiment: Cytochrome P450 Family 1 Subfamily A Member 2 (CYP1A2) small molecule antagonists: luciferase reporter qHTS assay (AID 1671199); further: nearly all actives have a fitted effect of over 50% in size; further: potency means the concentration at half of the fitted maximal effect
Procedure, shortened: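 Read-out is luminescence from luciferin detection reagent (20 min) proportional to CYP1A2 activity; compounds in DMSO preincubated 10 min with enzyme and proluciferin substrate, then NADPH regeneration solution, 1 h, room temperature.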

[6] = molecular target: Voltage-gated inwardly rectifying potassium channel KCNH2 (Homo sapiens) (UniProt Q12809); experiment: Human Ether-a-go-go-Related Gene (hERG) channel small molecule antagonists: fluorescence cell-based qHTS assay (AID 1671200); further: nearly all actives have a fitted effect of over 50% in size; further: potency means the concentration at half of the fitted maximal effect
Procedure, shortened: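 In this thallium-flux screen, overnight-cultured U2OS cells bearing the channel are dye-loaded in darkness for an hour, rested 10 min at room temperature, and then monitored kinetically at 480/540 nm for two minutes post-stimulus.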

[7] = molecular target: Cytochrome P450 3A4 (Homo sapiens) (UniProt P08684); experiment: Cytochrome P450 Family 3 Subfamily A Member 4 (CYP3A4) small molecule antagonists: luciferase reporter qHTS assay (AID 1671201); further: nearly all actives have a fitted effect of over 50% in size; further: potency means the concentration at half of the fitted maximal effect
Procedure, shortened: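 CYP3A4 activity was followed with a P450-Glo proluciferin substrate. Test compounds in DMSO were preincubated 10 min; NADPH regeneration then ran 1 h, and light output was read 20 min after detection reagent.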

[8] = molecular target: Cytochrome P450 2C9 (Homo sapiens) (UniProt P11712); experiment: Cytochrome P450 Family 2 Subfamily C Member 9 (CYP2C9) small molecule antagonists: luciferase reporter qHTS assay (AID 1671198); further: nearly all actives have a fitted effect of over 50% in size; further: potency means the concentration at half of the fitted maximal effect
Procedure, shortened: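 P450-Glo proluciferin substrate with CYP2C9 enzyme; 10 min RT preincubation, then NADPH regeneration 1 h at 37C; luciferin detection reagent 20 min RT, luminescence in relative luminescence units.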

[9] = molecular target: Cytochrome P450 2C19 (Homo sapiens) (UniProt P33261); experiment: Cytochrome P450 Family 2 Subfamily C Member 19 (CYP2C19) small molecule antagonists: luciferase reporter qHTS assay (AID 1671197); further: nearly all actives have a fitted effect of over 65% in size; further: potency means the concentration at half of the fitted maximal effect
Procedure, shortened: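 CYP2C19 P450-Glo, 1536-well qHTS. Cpd + enzyme/proluciferin substrate 10 min RT; + NADPH regen, 37C 1 h; stop with luciferin detection reagent, 20 min RT, luminescence (RLU). Pos ctrl ketoconazole.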

[10] = molecular target: Acetylcholinesterase (Homo sapiens) (UniProt P22303); experiment: Acetylcholinesterase (AChE) small molecule antagonists: enzyme-based qHTS assay (AID 1347397; calls by dose curve; further: nearly all actives have a fitted effect of over 55% in size; further: potency means the concentration at half of the fitted maximal effect); settings: Potency: AChE enzyme activity inhibition; outcome: AChE enzyme activity inhibition
Procedure, shortened: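 In this quantitative HTS, compounds from the Tox21 10K collection were preincubated 30 min at ambient temperature with recombinant human AChE dispensed at 50 mU/mL. Hydrolysis of acetylthiocholine was then followed for 10 min by DTNB colour development.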

Chain of Cytochrome P450 2C19 (Homo sapiens) (P33261 whole entry, looked up): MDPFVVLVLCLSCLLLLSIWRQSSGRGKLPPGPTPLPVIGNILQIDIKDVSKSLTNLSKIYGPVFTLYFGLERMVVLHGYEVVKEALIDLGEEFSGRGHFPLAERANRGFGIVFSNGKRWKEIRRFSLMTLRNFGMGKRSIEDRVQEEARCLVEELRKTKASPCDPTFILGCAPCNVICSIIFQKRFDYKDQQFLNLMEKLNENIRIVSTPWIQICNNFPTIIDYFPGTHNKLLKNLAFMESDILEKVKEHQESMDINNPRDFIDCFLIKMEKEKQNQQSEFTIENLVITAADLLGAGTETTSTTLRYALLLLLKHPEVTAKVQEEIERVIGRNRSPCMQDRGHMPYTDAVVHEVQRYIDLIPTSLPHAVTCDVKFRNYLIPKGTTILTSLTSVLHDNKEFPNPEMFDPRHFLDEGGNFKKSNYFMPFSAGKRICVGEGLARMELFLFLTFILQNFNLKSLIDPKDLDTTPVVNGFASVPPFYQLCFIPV
Chain of Cytochrome P450 2D6 (Homo sapiens) (P10635 whole entry, looked up): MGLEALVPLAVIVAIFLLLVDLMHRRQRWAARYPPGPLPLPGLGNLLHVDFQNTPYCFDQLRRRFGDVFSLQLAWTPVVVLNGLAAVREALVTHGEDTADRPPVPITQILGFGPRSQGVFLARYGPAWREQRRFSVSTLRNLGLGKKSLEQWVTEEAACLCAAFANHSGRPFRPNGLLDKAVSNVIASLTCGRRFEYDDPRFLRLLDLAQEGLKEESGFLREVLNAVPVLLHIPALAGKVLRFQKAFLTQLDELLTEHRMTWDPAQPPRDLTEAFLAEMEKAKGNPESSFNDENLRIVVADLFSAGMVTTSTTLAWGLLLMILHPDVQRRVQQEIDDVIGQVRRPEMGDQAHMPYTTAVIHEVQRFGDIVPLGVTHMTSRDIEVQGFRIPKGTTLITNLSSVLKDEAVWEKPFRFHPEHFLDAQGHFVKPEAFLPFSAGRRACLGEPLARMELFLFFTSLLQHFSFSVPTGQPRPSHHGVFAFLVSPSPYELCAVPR
Chain of Cytochrome P450 2C9 (Homo sapiens) (P11712 whole entry, looked up): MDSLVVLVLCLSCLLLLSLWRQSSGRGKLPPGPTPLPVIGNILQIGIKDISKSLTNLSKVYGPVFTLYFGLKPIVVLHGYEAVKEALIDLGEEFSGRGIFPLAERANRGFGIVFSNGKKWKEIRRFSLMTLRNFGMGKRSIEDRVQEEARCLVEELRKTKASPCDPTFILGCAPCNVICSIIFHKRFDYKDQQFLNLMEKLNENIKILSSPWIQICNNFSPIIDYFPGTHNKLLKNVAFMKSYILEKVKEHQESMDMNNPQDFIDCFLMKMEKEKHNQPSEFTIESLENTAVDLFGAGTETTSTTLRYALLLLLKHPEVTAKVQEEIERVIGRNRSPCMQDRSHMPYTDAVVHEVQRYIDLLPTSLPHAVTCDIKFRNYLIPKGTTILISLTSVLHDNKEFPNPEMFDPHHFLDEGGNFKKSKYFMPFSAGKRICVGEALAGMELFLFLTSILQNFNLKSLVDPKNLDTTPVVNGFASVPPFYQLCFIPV
Chain of Cytochrome P450 3A4 (Homo sapiens) (P08684 whole entry, looked up): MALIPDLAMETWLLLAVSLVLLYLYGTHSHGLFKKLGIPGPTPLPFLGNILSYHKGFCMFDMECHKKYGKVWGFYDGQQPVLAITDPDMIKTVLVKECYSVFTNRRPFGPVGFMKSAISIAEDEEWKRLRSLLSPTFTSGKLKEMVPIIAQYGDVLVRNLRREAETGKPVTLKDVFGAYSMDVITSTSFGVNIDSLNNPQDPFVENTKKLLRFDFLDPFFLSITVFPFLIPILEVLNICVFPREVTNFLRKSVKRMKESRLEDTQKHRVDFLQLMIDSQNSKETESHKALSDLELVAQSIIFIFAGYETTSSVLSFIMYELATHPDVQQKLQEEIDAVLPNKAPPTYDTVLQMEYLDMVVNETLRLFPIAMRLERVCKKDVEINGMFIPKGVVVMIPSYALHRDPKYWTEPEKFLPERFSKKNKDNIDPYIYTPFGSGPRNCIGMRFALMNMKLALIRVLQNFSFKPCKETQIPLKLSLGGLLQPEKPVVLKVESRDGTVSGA
Chain of Cytochrome P450 1A2 (Homo sapiens) (P05177 whole entry, looked up): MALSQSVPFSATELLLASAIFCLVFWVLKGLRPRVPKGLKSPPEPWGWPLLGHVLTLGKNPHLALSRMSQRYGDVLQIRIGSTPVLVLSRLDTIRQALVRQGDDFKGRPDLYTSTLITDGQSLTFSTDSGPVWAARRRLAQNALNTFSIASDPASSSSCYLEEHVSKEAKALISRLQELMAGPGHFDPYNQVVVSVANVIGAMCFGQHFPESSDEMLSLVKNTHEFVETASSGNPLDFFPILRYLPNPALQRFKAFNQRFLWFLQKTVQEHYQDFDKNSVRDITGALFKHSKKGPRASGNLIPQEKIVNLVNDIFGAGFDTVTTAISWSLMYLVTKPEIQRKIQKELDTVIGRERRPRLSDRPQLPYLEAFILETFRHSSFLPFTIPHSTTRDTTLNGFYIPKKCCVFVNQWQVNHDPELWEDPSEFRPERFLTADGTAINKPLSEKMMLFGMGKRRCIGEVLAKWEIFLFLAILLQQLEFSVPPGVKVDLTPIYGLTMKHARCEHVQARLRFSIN
Chain of Acetylcholinesterase (Homo sapiens) (P22303 whole entry, looked up): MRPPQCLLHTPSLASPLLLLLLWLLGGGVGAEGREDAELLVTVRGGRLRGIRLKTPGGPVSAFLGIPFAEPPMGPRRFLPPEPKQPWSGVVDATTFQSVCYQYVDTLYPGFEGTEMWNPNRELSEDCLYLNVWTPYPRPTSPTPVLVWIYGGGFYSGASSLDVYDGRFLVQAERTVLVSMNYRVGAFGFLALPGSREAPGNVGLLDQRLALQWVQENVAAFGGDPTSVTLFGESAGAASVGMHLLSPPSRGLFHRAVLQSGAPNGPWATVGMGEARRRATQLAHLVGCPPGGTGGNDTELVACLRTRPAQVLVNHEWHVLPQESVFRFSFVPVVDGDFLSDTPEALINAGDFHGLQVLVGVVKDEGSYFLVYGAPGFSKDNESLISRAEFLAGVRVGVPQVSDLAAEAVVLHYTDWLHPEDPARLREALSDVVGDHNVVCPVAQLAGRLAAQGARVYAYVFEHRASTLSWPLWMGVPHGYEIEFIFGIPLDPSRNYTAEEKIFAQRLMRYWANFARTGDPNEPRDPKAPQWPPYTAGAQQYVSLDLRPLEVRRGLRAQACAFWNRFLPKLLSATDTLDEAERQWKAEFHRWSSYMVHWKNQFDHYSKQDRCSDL
Chain of Voltage-gated inwardly rectifying potassium channel KCNH2 (Homo sapiens) (Q12809 whole entry, looked up): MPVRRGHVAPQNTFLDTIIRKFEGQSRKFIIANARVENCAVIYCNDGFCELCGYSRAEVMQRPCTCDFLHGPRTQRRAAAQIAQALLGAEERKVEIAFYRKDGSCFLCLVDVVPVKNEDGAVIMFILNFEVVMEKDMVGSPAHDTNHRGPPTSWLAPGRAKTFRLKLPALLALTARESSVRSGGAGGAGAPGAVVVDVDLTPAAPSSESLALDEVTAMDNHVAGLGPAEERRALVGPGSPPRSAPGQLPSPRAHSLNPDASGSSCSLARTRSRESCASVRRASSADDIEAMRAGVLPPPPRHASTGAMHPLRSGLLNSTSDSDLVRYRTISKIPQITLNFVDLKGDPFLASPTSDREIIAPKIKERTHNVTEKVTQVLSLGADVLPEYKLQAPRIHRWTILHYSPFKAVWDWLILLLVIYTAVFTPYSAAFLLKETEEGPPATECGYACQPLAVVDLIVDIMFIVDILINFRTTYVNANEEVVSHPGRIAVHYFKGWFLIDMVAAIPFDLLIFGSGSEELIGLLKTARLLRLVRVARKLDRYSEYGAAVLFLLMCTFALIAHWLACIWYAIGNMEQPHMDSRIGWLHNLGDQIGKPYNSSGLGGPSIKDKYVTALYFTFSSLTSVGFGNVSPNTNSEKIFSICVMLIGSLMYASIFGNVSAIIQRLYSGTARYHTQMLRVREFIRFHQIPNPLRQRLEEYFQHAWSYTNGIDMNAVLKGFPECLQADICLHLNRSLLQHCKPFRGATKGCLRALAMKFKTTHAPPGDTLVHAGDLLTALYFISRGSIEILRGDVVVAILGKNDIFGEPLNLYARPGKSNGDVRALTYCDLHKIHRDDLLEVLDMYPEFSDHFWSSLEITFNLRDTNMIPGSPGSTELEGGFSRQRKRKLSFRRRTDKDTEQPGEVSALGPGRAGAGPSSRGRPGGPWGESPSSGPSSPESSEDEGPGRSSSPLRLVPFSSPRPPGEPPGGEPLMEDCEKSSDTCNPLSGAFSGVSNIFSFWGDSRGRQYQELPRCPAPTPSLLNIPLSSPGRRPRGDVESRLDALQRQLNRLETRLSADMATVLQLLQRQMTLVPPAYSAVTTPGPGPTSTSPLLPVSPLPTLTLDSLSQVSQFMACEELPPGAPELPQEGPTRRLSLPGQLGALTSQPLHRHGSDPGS

| SMILES | Potency [1] | Potency [2] | Potency [3] | Potency [4] | Potency [5] | Potency [6] | Potency [7] | Potency [8] | Potency [9] | Potency [10] |
| --- | --- | --- | --- | --- | --- | --- | --- | --- | --- | --- |
| NNC(N)=O | inactive | – | – | – | – | – | – | – | – | – |
| CCOC(=O)c1ncn2c1CN(C)C(=O)c1c(I)cccc1-2 | inactive | – | – | – | – | – | – | – | – | – |
| CCNc1nc(Cl)nc(NC(C)(C)C)n1 | inactive | inactive | inactive | inactive | 11.2 µM (active) | inactive | inactive | – | – | – |
| COc1cc(CC(C)N)cc(OC)c1OC (stereo not drawn) | inactive | inactive | inactive | – | 43.2 µM (active) | inactive | inactive | inactive | – | – |
| O=C(O)C(Cl)Br (stereo not drawn) | inactive | inactive | inactive | – | – | inactive | inactive | inactive | inactive | – |
| COc1ccc(C=O)cc1O | – | inactive | – | inactive | – | inactive | inactive | inactive | – | inactive |
| O=C1C2CC=CCC2C(=O)N1SC(Cl)(Cl)Cl (stereo not drawn) | – | inactive | – | – | 31.6 µM (active) and 22.1 µM (active) | inactive and 48.2 µM (active) | inactive | 31.6 µM (active) and 4.94 µM (active) | 39.8 µM (active) and 8.79 µM (active) | inactive |
| CON(C)C(=O)Nc1ccc(Br)cc1 | inactive | inactive | inactive | inactive | 5.64 µM (active) | inactive | inactive | – | 35.6 µM (active) | – |
| CCOC(=O)COc1ccc(Cl)cc1Cl | inactive | inactive | inactive | inactive | 31.7 µM (active) | inactive | inactive | – | 22.4 µM (active) | – |
| ClC1=C(Cl)C2(Cl)C(CBr)CC1(Cl)C2(Cl)Cl (stereo not drawn) | inactive | inactive | inactive | inactive | inactive | inactive | – | inactive | – | – |
| CCN[C@@H](C)Cc1ccccc1 | inactive | inactive | inactive | 6.28 µM (active) | inactive | inactive | inactive | inactive | – | – |
| C=CCC1(C(C)CC)C(=O)NC(=O)NC1=O (stereo not drawn) | – | inactive | inactive | – | 21.9 µM (active) | inactive | – | – | – | inactive |
| O=C(CCl)NCO | inactive | inactive | inactive | – | inactive | inactive | inactive | inactive | inactive | – |
| CC[C@H](N)c1ccccc1 | inactive | inactive | inactive | – | – | inactive | 31.7 µM (active) | – | 63.3 µM (active) | – |
| CCOC(=O)C(SP(=S)(OC)OC)c1ccccc1 (stereo not drawn) | – | 31.7 µM (active) | – | 44.8 µM (active) | 3.17 µM (active) | – | 2.83 µM (active) | 1.26 µM (active) | 0.283 µM (active) | 71 µM (active) |
